A selection: hits, their analogues and other compounds. The true share with any hit is near 18%.
VP16 counter = inhibits Gal4-VP16 luciferase reporter, ROR gamma counter-screen | Drosophila S2 Gal4-VP16 UAS-luciferase, luminescence, 20 h | Potency, µM (highest dose often 53.6 µM), inactives show at the top dose activity, negative = inhibition, usual class: inhibitors | 3.5% of 310,000 active | AID 2546;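 note: Gal4-VP16 expression switched on by copper sulfate through the metallothionein promoter; potency is the fitted concentration of half-maximal effect; nearly all actives have a fitted effect of over 50% in size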
IL-1B inflam inh = blocks inflammasome-driven IL-1 beta release. activity change, % at 57.5 µM. 4.7% of 360,000 active. THP-1 LPS/ATP IL-1B secretion, AlphaLISA, 16 h; hits give low values; in the data active = activity change below about -50%; inconclusive = mostly about -30% to -49%
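THP-1 cells pretreated 1 hr with compounds (up to 57.5 uM final), then stimulated with LPS (250 ng/mL final) plus ATP (1.25 mM final); secreted IL-1B measured by AlphaLISA after 16 hr, decreased signal indicating inhibition.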
DT40 TDP1 no CPT = qHTS for Inhibitors of human tyrosyl-DNA phosphodiesterase 1 (TDP1): qHTS in cells in absence of CPT. DT40 Tdp1-/- hTDP1 cells, no CPT, ATP luminescence, 48 h. Potency, µM (titrated, usually from 46.2 µM), for the others: at the top dose activity change, negative = growth inhibition, most hits filed as inhibitors. 15% of 420,000 active. AID 686978, 2013; note: potency is the fitted concentration of half-maximal effect; nearly all actives have a fitted effect of over 55% in size
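No-CPT arm: Tdp1-/-;hTDP1 DT40 cells (400/well) plus compounds, incubated ≥48 hr at 37 °C. Readout CellTiter-Glo luminescence.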
DT40 TDP1 CPT = growth inhibition of DT40 Tdp1-/-;hTDP1 cells with camptothecin (screen for TDP1 inhibitors). chicken DT40 Tdp1-/-;hTDP1 cells + 20 nM CPT, ATP luminescence, 48 h. Potency, µM (series often up to 46.2 µM), without a hit: at the highest dose activity change, negative = growth inhibition, usual class: inhibitors. 12% of 420,000 active. AID 686979; note: potency is the fitted concentration of half-maximal effect; nearly all actives have a fitted effect of over 55% in size
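Cell growth measured by CellTiter-Glo luminescence after a minimum 48 h, 37 C compound exposure with 20 nM CPT in Tdp1-knockout DT40 cells stably expressing hTDP1, seeded 400/well; qHTS titration format.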
RORgamma inh = ROR gamma (mouse) transcription inhibition | P51450 | Drosophila S2 Gal4-RORgamma UAS-luciferase reporter, 20 h | Potency, µM (doses to about 53.6 µM), for the others: at the highest dose activity change, negative = inhibition, usual class: inhibitors | 5.4% of 310,000 active | AID 2551; note: potency is the fitted concentration of half-maximal effect; nearly all actives have a fitted effect of over 60% in size
Target sequence (P51450 whole entry, looked up, the tested form may be a part): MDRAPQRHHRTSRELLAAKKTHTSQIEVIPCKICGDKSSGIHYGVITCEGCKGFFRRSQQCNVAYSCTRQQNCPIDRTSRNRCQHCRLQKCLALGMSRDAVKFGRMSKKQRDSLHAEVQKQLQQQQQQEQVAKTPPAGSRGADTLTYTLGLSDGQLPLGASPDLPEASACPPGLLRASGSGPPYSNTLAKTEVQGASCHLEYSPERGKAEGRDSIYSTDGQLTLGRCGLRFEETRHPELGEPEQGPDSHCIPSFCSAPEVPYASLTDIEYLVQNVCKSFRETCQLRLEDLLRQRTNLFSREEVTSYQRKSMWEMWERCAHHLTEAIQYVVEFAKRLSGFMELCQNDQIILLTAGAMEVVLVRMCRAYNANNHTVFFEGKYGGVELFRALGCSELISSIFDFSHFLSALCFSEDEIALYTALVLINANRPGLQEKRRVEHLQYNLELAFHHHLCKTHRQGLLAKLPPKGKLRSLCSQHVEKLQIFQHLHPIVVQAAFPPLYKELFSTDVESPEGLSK
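Using a luciferase readout, inhibitors were identified by reduced reporter activity in Drosophila cells coexpressing a copper-inducible Gal4–ROR gamma fusion and UAS-driven Photinus luciferase, incubated 20 hr after 700 uM copper sulfate.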
LDHA inh = LDHA (human) enzyme inhibition. purified LDHA, NADH/diaphorase-resazurin fluorescence; hits give low values. activity change, % (values are at about 110 or 230 µM). AID 1347041. 0.15% of 480,000 active; in the data active = activity change below about -30%; inconclusive = mostly about -25% to -30%;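 note: plate controls were DMSO wells for no effect and wells without enzyme for full effect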
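Resorufin fluorescence (ex540/em590), read at 0 and 20 min after diaphorase/resazurin addition, reports the NADH left after a 5 min room-temperature reaction of 2 nM human LDH5 with 0.06 mM NADH and 0.2 mM pyruvate.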
* hit, by the source's call; ? = inconclusive; · = not tested or not shown; [ ] = another dose, or the depositor's remark. Unless noted, calls come from the whole dose curve; as a rule, active = well fitted curve in the direction sought with a large enough effect; inconclusive = small, poorly fitted or top-dose-only effect, or another doubt; inactive = no such curve, though single readings can be large; an effect the other way counts as inactive or inconclusive. Unless noted, % is set by controls: 0 for no effect and ±100 for the full control effect.

SMILES | VP16 counter | IL-1B inflam inh | DT40 TDP1 no CPT | DT40 TDP1 CPT | RORgamma inh | LDHA inh
FC(F)(F)Oc1ccccc1C(c1nnnn1C1CCCC1)N1CCN(C/C=C/c2ccccc2)CC1 (stereo not drawn) | · | -25.5 | 16.4µM* | ? | · | -5.7
CCCCCCn1nc(C(=O)Nc2ccc(OC)c(Cl)c2)c2ccccc2c1=O | · | · | · | · | · | -2.1
CC1OC(O[C@H]2CC[C@]3(C)C4C=C[C@]56OC[C@@]7(CC[C@@H](C)[C@H](C)C75)[C@H](O)C[C@@]6(C)[C@]4(C)CC[C@H]3C2(C)C)C(OC2OC(CO)C(O)C(O)C2OC2OCC(O)C(O)C2O)C(O)C1O (stereo partly drawn) | -20.9% | · | · | · | 1.78µM* | ·
COC(=O)CC1=C(C(=O)OC)C(c2ccc(C(=O)OC)cc2)C(C#N)=C(N)O1 (stereo not drawn) | · | · | · | · | · | 9.8
CCc1noc(CS(=O)(=O)Cc2cc(C)ccc2C)n1 | · | · | · | · | · | -9.0
COC(=O)c1cccc(Nc2c(-c3ccc(OC)cc3)nc3nc[nH]n23)c1 | · | · | ? | 20.6µM* | · | -2.3
COc1cccc(OCCSc2nc3ccccc3c(=O)[nH]2)c1 | 2.8% | 24.4 | 20.6µM* | -3.6% | 38.9% | -13.0
COc1cc(NS(=O)(=O)c2ccc(-c3cc(C)no3)cc2)cc(OC)c1 | · | · | 2.06µM* | 1.84µM* | · | -6.5
CCCSc1nc(-c2ccccc2)[nH]c1S(=O)(=O)c1ccc(C)cc1 | · | · | 18.4µM* | ? | · | -1.7
O=C1C2C3c4ccccc4C(c4ccccc43)C2C(=O)N1/N=C/c1cccc(O)c1 (stereo not drawn) | -7.0% | -4.9 | ? | 20.6µM* | -15.4% | 0.3
COc1ccc(-c2nc(Cn3c(SCc4ccccc4F)nc4ccncc43)c(C)o2)cc1OC | · | · | 20.6µM* | 18.4µM* | · | -0.2
O=c1oc2ccccc2nc1/C=C(\O)c1ccc(Br)cc1 | -6.3% | 3.2 | ? | ? | -9.7% | 2.9
CC(C)(C)c1ccc(C(=O)NCCCNC(=O)c2ccc(C(C)(C)C)cc2)cc1 | · | · | · | · | · | 5.0
COc1ccc(C2=NOC(Cn3c(Cc4ccc(Cl)cc4)nc4c3c(=O)n(C)c(=O)n4C)C2)cc1 (stereo not drawn) | -2.9% | -28.8 | 23.1µM* | 25.9µM* | 14.0% | -1.6
CC(=O)Nc1cc(-c2cccc(C(=O)N(C)C)c2)cn2c(-c3ccc(C(C)=O)cc3)cnc12 | · | ? | 11.6µM* | 16.4µM* | · | -6.0
Cc1ccc2nc(-c3ccccc3)cc(C(=O)N3CCN(C(=O)c4ccco4)CC3)c2c1 | · | · | · | · | · | 5.6
Cc1cc(-c2ccc(C)c(S(=O)(=O)NCCc3ccccc3)c2)on1 | · | · | ? | ? | · | 1.8
CCCCCC(=O)Nc1nc(C)c(-c2csc(Nc3cc(Cl)ccc3C)n2)s1 | 4.3% | 5.8 | 18.4µM* | ? | -3.2% | -5.6
O=C(CCc1ccccc1Cl)Nc1cccc(S(=O)(=O)N2CCCC2)c1 | 6.4% | -3.2 | ? | -20.6% | 6.3% | -6.6
O=C(C1CCN(c2nnc(N3CCCC3=O)s2)CC1)N1CCN(Cc2ccc3c(c2)OCO3)CC1 | 4.5% | ? | -26.7% | 1.7% | 19.0% | -0.6
O=C(NCc1ccc2c(c1)OCO2)NC12CC3CC(CC(C3)C1)C2 | -22.4% | -1.5 | 18.4µM* | 20.6µM* | -5.7% | -2.5
CSc1ccc(CCNS(=O)(=O)c2cc(-c3cc(C)no3)ccc2C)cc1 | · | · | 20.6µM* | ? | · | -1.7
CN1CCN(c2nc(Nc3ccc(F)cc3)nc(Nc3ccc(F)cc3)n2)CC1 | -4.3% | -56.4* | ? | 20.6µM* | -43.4% | -3.0
COc1cccc(NC(=O)N2CCc3nc(Nc4cc(Cl)cc(Cl)c4)ncc3C2)c1 | · | -53.7* | 23.1µM* | ? | · | -0.4
CCOC(=O)C1CCCN(S(=O)(=O)c2ccc3c(c2)CC(C)N3C(=O)C2CC2)C1 (stereo not drawn) | -19.0% | -13.1 | -18.9% | 18.4µM* | 15.8% | -2.4
SMILES | VP16 counter | IL-1B inflam inh | DT40 TDP1 no CPT | DT40 TDP1 CPT | RORgamma inh | LDHA inh
CN(C)c1nc(N)nc(COc2ccc(Cl)c3ccccc23)n1 | · | · | · | · | · | 12.9
Cc1c(C(=O)Nc2ccc(F)cc2)nnn1-c1cccc(C(F)(F)F)c1 | 15.8µM* | -7.8 | 9.2µM* | 7.31µM* | ? | -5.2
CCOC(=O)c1[nH]c2ccc(Br)cc2c1NC(=O)CCN1CCCC(C)(C)C1 | -22.7% | -11.3 | 25.9µM* | ? | 34.1% | -6.3
COc1ccc(CC2(CO)CCN(Cc3cnn(-c4ccc(F)cc4)c3)CC2)cc1 | 0.8% | 21.9 | ? | -16.4% | 4.7% | -5.9
Cc1noc(C)c1COC(=O)c1cc(=O)[nH]c2ccccc12 | -1.0% | -4.0 | -0.4% | -0.3% | 1.9% | -5.2
CC(C)c1ccc(C(=O)Nc2cccnc2)cc1 | -18.8% | -4.3 | -27.2% | -0.9% | ? | 0.4
C=C1CC2C(CCC3(C)C2CCC3(O)C(C)=O)C2(C)CCC(=O)C=C12 (stereo not drawn) | -23.1% | -92.0* | 25.9µM* | ? | -35.3% | -4.0
COc1cccc(C(=O)C2CCCN(Cc3cccn3-c3ccccn3)C2)c1 (stereo not drawn) | -9.3% | ? | 18.4µM* | ? | -1.4% | -0.7
O=S(=O)(NCC1CCCO1)c1ccccc1 (stereo not drawn) | -10.9% | 11.5 | 6.0% | -4.7% | -4.7% | 0.9
O=C(Nc1ccccc1C(=O)NCCc1ccccc1)c1cnc2ccccc2n1 | · | · | · | · | · | 6.2
COc1cc2c(Cc3c4c5c(cc(OC)c(OC)c5c5c(OC)c(OC)ccc35)CCN4C)c3c4c(cc(OC)c(OC)c4c2cc1OC)CCN3C | 3.9% | · | -20.8% | -11.6% | -0.6% | ·
CCCCN(C)C(=O)Cn1cnc2sc(C)c(S(=O)(=O)N3CCN(c4ccccc4OC)CC3)c2c1=O | 3.4% | 10.7 | 23.1µM* | 23.1µM* | 11.8% | -1.1
CCOC(=O)N1CCc2cc(OC)c(OC)c3c2c1cc1cc(OC)c(OC)cc13 | · | 2.8 | 11.6µM* | ? | · | 10.6
CCn1c(=O)c2cc(C(=O)N(C)c3ccccc3C)sc2c2ccccc21 | · | · | · | · | · | 2.3
Cc1nc(SCc2nc(-c3ccccc3)oc2C)[nH]c(=O)c1C | · | · | · | · | · | 7.2
CCOc1ccccc1CNC(=O)c1ccc(CS(=O)Cc2cccc(Cl)c2)o1 (stereo not drawn) | · | · | 20.6µM* | ? | · | -1.7
NC(=O)COc1cccc(NC(=O)CCc2ncc(-c3ccccc3)o2)c1 | · | · | · | · | · | -0.7
Cc1cc2c(n1-c1ccc(C(=O)NCCc3ccccc3)cc1)CCC(C)C2 (stereo not drawn) | · | · | 20.6µM* | 18.4µM* | · | 8.8
CN(C(=O)c1cc2c(s1)-c1ccccc1S(=O)(=O)C2)c1ccccc1F | 7.2% | -16.6 | ? | -22.6% | 23.8% | 4.1
Cc1ccc2c(C)[nH]c(=O)cc2c1 | -7.2% | 33.6 | 7.31µM* | 7.31µM* | 25.7% | -1.9
COc1cccc(CN(C)CC(=O)Nc2cc(C)nn2-c2ccccc2C)c1 | · | · | · | · | · | 6.9

Compound activity deposited in PubChem BioAssay by National Center for Advancing Translational Sciences (NCATS).
